Pol beta inh: blocks human DNA polymerase beta activity; P06746; Pol beta primer extension/strand displacement, fluorescence kinetic; Potency, µM (doses to about 114 µM), for the others: top-dose activity change, negative = inhibition, most hits filed as inhibitors; 340,000 tested, 1.3% active; also: potency is read from the fitted curve at half-maximal effect; % is scaled to controls: 0 for no effect and ±100 for the full control effect
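Pol beta (10 nM) was preincubated with compound for 15 min at room temperature. The reaction was then started with 50 nM substrate and read immediately and after a further 10 min at room temperature.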
Pol kappa inh-1: DNA polymerase kappa (human) inhibition; Q9UBT6; purified Pol kappa, fluorescent DNA synthesis assay, 10 min; Potency, µM (doses to about 107 µM), for inactives: top-dose activity, negative = inhibition, usual class: inhibitors; 400,000 tested, 0.53% active; AID 588579; also: potency is read from the fitted curve at half-maximal effect; % is scaled to controls: 0 for no effect and ±100 for the full control effect
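Pol kappa 10 nM + cpd, 15 min RT; start w/ substrate 50 nM final; fluorescence kinetic read, 0 and 10 min. Neg ctrl: buffer, no enzyme.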
FEN1 inh-1: inhibitors of human flap endonuclease 1. P39748. Recombinant FEN1 flap cleavage, fluorescence, 15 min. Potency, µM (series often up to 114 µM), for the others: at the top dose activity change, negative = inhibition, hits mostly inhibitors. 390,000 tested, 0.35% active; also: potency is read from the fitted curve at half-maximal effect; % is scaled to controls: 0 for no effect and ±100 for the full control effect; nearly all actives have a fitted effect of over 65% in size
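With each library titrated from low to high concentration, compounds met 10 nM FEN1 for 15 min at room temperature before 50 nM substrate was added; readings at 0 and 15 min fed four-parameter Hill curve fits.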
Pol eta inh-1: DNA polymerase eta (human) inhibition; Potency, µM (highest dose often 114 µM), inactives show top-dose activity change, negative = inhibition, usual class: inhibitors; recombinant Pol eta, fluorescent DNA replication assay; 390,000 tested, 1.2% active; Q9Y253; also: potency is read from the fitted curve at half-maximal effect; % is scaled to controls: 0 for no effect and ±100 for the full control effect
Target sequence (Q9Y253 whole entry, looked up): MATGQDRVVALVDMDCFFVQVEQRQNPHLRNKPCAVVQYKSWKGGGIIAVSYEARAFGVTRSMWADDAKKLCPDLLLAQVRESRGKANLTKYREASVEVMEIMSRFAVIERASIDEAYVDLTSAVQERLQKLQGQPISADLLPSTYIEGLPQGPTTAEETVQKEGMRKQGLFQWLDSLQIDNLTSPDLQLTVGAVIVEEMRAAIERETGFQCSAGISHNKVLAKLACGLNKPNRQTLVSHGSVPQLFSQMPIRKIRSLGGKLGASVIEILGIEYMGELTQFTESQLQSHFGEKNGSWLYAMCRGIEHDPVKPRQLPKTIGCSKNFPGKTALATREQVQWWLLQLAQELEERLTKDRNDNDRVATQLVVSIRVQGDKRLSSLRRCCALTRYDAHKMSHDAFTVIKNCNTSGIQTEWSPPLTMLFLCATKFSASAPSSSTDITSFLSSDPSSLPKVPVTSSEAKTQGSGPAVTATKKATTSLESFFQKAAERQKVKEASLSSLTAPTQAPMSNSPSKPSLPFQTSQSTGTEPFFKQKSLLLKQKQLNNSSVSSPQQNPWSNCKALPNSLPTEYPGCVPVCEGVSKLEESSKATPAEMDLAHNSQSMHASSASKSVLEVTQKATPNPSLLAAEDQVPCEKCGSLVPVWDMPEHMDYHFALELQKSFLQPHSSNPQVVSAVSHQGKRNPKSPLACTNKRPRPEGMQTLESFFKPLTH
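Pol eta at 10 nM preincubated with compounds 15 min at room temperature; reaction started with fluorescent substrate (50 nM final) and read kinetically at 0 and 10 min.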
Pol iota inh: DNA polymerase iota (human) inhibition; Potency, µM (top dose mostly 115 µM), for the others: at the top dose activity, negative = inhibition, hits mostly inhibitors; 390,000 tested, 1% active; Pol iota fluorescent replication assay, 10 min; Q9UNA4; AID 588590; also: potency is read from the fitted curve at half-maximal effect
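Fluorescent replication assay read twice, at 0 min and 10 min after adding 50 nM (final) substrate. Enzyme (10 nM) and compounds were first incubated 15 min at room temperature; enzyme-free buffer wells were negative controls.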
WRN inhibitor: WRN helicase (human) inhibition; Q14191; WRN helicase unwinding, fluorescent forked duplex, kinetic; Potency, µM (highest dose often 114 µM), for the others: top-dose activity change, negative = inhibition, hits mostly inhibitors; 360,000 tested, 0.46% active; also: potency is read from the fitted curve at half-maximal effect; % is scaled to controls: 0 for no effect and ±100 for the full control effect; nearly all actives have a fitted effect of over 55% in size
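Primary qHTS, 1536-well format. 20 nM WRN + compound, 15 min RT; start with 100 nM forked fluorophore/quencher duplex, 2 mM ATP (final); kinetic read ex 525/em 598 nm.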
PGK validate: validation of Trypanosoma brucei phosphoglycerate kinase inhibitors. shares compounds with Pol kappa inh-1. TbPGK coupled GAPDH assay, Kinase-Glo luminescence. Potency, µM (highest dose often 57.5 µM), for inactives: at the top dose activity change, negative = inhibition, most hits filed as inhibitors. 500 tested, 79% active; also: potency is read from the fitted curve at half-maximal effect; % is scaled to controls: 0 for no effect and ±100 for the full control effect; nearly all actives have a fitted effect of over 65% in size
POLI cherry-pick: Confirm cherry-picked inhibitors of human polymerase iota; shares compounds with Pol kappa inh-1; Pol iota primer extension, TAMRA/BHQ fluorescence; Potency, µM, most hits filed as inhibitors; 1,500 tested, 77% active; AID 720496; also: potency is read from the fitted curve at half-maximal effect
GALK inh confirm: confirmation of human galactokinase (GALK) inhibitors | purified GALK, Kinase-Glo ATP depletion luminescence | Potency, µM (series often up to 115 µM), inactives show at the top dose activity, negative = inhibition, usual class: inhibitors | AID 2015 | shares compounds with Pol eta inh-1 | 150 tested, 70% active
GALK redox cs: redox cycling activity in phenol red-HRP assay; shares compounds with Pol eta inh-1; Phenol red-HRP H2O2 redox cycling, absorbance 600 nm; Potency, µM (titrated, usually from 115 µM), inactives show at the highest dose activity change, negative = H2O2 signal, most hits filed as inhibitors; 150 tested, 40% active; AID 2035
HEK293 tox: HEK-293 cytotoxicity, GALK inhibitor secondary. shares compounds with Pol eta inh-1. Potency, µM (highest dose often 46.1 µM), for the others: at the highest dose activity change, negative = cytotoxicity, usual class: inhibitors. AID 2547. 170 tested, 10% active. HEK-293 viability, ATP luminescence (CellTiter-Glo), 24/48 h; also: potency is read from the fitted curve at half-maximal effect; % is scaled to controls: 0 for no effect and ±100 for the full control effect
Pol kappa inh-2: Pol kappa (human) inhibition, cherry-pick confirmation. shares compounds with Pol eta inh-1. purified Pol-kappa, fluorescent strand-displacement substrate. Potency, µM, usual class: inhibitors. AID 720501. 920 tested, 76% active; also: potency is read from the fitted curve at half-maximal effect
Pol eta inh-2: Pol eta (human) inhibition, cherry-pick confirmation | shares compounds with Pol eta inh-1 | Pol eta primer extension, TAMRA/BHQ fluorescence, 10 min | Potency, µM, actives largely listed as inhibitors | 2,600 tested, 64% active | AID 720502; also: potency is read from the fitted curve at half-maximal effect
FEN1 inh-2: confirmation of human FEN1 inhibitors. shares compounds with FEN1 inh-1. FEN1 flap cleavage, TAMRA/BHQ2 fluorogenic DNA substrate. Potency, µM, actives largely listed as inhibitors. 880 tested, 79% active. AID 720498; also: potency is read from the fitted curve at half-maximal effect; nearly all actives have a fitted effect of over 60% in size
The depositor's hits bear a star; ? = inconclusive; nt = no result given; [ ] = remark or other dose. Only some compounds are listed: those with a hit (about 2.4% of all), similar ones and a draw of the others. Calls follow the shape of the dose curve; as a rule, active = well fitted curve in the direction sought with a large enough effect; inconclusive = small, poorly fitted or top-dose-only effect, or another doubt; inactive = no such curve, though single readings can be large; an effect the other way counts as inactive or inconclusive.

SMILES	Pol beta inh	Pol kappa inh-1	FEN1 inh-1	Pol eta inh-1	Pol iota inh	WRN inhibitor	POLI cherry-pick	Pol eta inh-2	FEN1 inh-2	others
Cc1ccccc1C1=C/C(=C(\SS/C(C(=O)c2ccc(OCC(=O)O)c(Cl)c2Cl)=C2\C=C(c3ccccc3C)SS2)C(=O)c2ccc(OCC(=O)O)c(Cl)c2Cl)SS1	nt	79µM*	56µM*	14µM*	?	22µM*	38*	24*	?	Pol kappa inh-2=17*
O=C(N/N=C/c1cc(Cl)c(O)c(Cl)c1)c1cc2c(ccc3ccccc32)o1	28µM*	?	50µM*	22µM*	?	?	?	43*	?	Pol kappa inh-2=75*
C=CC(=O)N1C/C(=C/c2ccc(F)cc2)C(=O)/C(=C\c2ccc(F)cc2)C1	nt	79µM*	-18%	10µM*	11µM*	40µM*	60*	76*	nt	PGK validate=5.8µM*
Cc1cc(C)cc(OCCCC(=O)O)c1	-25%	-5%	-1%	-1%	12%	-12%	nt	nt	nt
CCOC(=O)C1=C(C)Nc2ccccc2N/C1=N\S(=O)(=O)c1ccc(Cl)cc1	nt	-4%	4%	-12%	9%	1%	nt	nt	nt
Cc1ccc(NC(=O)CSc2nc3c(sc4ccccc43)c(=O)n2CCCC(=O)NC2CCCC2)cc1C	-11%	3%	4%	5%	7%	nt	nt	nt	nt
CN(C)CCCNc1c2ccccc2nc2ccccc12	2.2µM*	25µM*	11µM*	22µM*	8.9µM*	?	11*	nt	8.5*	Pol kappa inh-2=9.5*
Nc1cccc2c(O)cc(S(=O)(=O)O)cc12	nt	8.9µM*	8.9µM*	2.8µM*	3.2µM*	?	6.7*	6*	43*	PGK validate=5.2µM*;Pol kappa inh-2=2.7*
CCOc1cc(/C=C(\C(=O)O)c2ccc(S(=O)(=O)N3CCCC3)s2)ccc1OC	nt	0%	4%	-1%	7%	2%	nt	nt	nt
COc1ccc(N2Cc3cccc(C(=O)N4CCN(C(=O)c5ccco5)CC4)c3C2=O)cc1	10µM*	?	-13%	5.6µM*	?	50µM*	38*	60*	nt	Pol kappa inh-2=42*
N=C1/C(=C\c2ccc(-c3ccc(C(=O)O)cc3)o2)C(=O)N=C2SC=C(c3ccccc3)N12	?	50µM*	50µM*	3.5µM*	?	-24%[11.6 µM]	38*	27*	?
COC(=O)[C@H](C)[C@H](CC(C)C)NC(=O)[C@H](C)[C@H](CC(C)C)NC(=O)c1ccccn1	nt	-8%	1%	nt	12%	nt	nt	nt	nt
O=C(O)c1ccccc1O	15%	-1%	7%	-16%	3%	nt	nt	nt	nt
CC1(C)CC(=O)C2=C(C1)NC(Nc1nc3ccccc3o1)=NC2c1ccccc1Cl (stereo unspecified)	nt	5%	-7%	nt	24%	nt	nt	nt	nt	HEK293 tox=-9%
CN(C)S(=O)(=O)c1cccc(NC(=S)N/N=C/c2ccc(O)c(O)c2O)c1	-11%	?	20µM*	?	?	28µM*	13*	19*	8.5*
COc1ccc(NC(=O)CCn2cnnn2)cc1	9%	-2%[60.1 µM]	-2%	-18%	2%	nt	nt	nt	nt
O=c1c2cc(O)c(O)cc2oc2cc(O)c(C3OC(CO)C(O)C(O)C3O)c(O)c12 (stereo unspecified)	nt	4µM*	-17%	8.9µM*	?	-17%	15*	19*	?	Pol kappa inh-2=7.5*
CCOC(=O)CN1C(=O)S/C(=C/c2ccc(OC)c([N+](=O)[O-])c2)C1=O	1%	-1%	-1%	-19%	20%	-6%	nt	nt	nt
COC(=O)c1ccc(CSc2ccc3nnc(-c4ccccn4)n3n2)o1	-4%	0%	0%	-16%	19%	2%	nt	nt	nt	GALK inh confirm=-7%;GALK redox cs=1%;HEK293 tox=-1%
Cc1ccc2nc3[nH]c(=O)[nH]c(=O)c3c(N)c2c1	nt	11%	?	-28%	19%	-6%	?	nt	60*
N#C/C(=C/c1ccc(OCc2ccc(C(=O)O)cc2)cc1)C(=O)Nc1ccccc1	2%	4%	?	?	10%	-17%	nt	nt	nt
CN(C)CCNC(=O)c1cccc2nc3cccc(F)c3nc12	nt	?	14µM*	?	89µM*	-18%[11.6 µM]	42*	nt	19*	Pol kappa inh-2=17*
CC(C)=CCC1=C(OCC(=O)O)C(=O)c2ccccc2C1=O	?	-2%	?	22µM*	?	-20%[11.6 µM]	38*	27*	38*	GALK inh confirm=38µM*;GALK redox cs=12µM*;HEK293 tox=-28%
Oc1ccc(/C=N/N=C(c2ccccc2)c2ccccc2)c(O)c1O	2.8µM*	?	?	3.2µM*	?	6.7µM*	11*	43*	48*
O=C(CSc1nnc(-c2cccc(S(=O)(=O)N3CCCC3)c2)n1-c1ccccc1)Nc1ccc(C(=O)O)cc1	32µM*	?	?	35µM*	?	50µM*	42*	43*	76*
CC1=C(C#N)c2nc(N)c(C#N)c(C)c2/C1=C\c1ccc(-c2ccccc2C(=O)O)o1	10µM*	22µM*	40µM*	7.9µM*	?	25µM*	42*	27*	48*

High-throughput results deposited in PubChem by National Center for Advancing Translational Sciences (NCATS).
